# Source: PubChem (several laboratories)
# eIF4H FP inh: inhibitors of RNA binding by human eIF4H. eIF4H fluorescence polarization binding assay. actives 0.94% (n = 290,000). inhibition, % at 35 µM. Q15056;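 also: calls also rest on retests at 20 µM and on dose response follow-up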
# eIF4E 4G PPI: blocks eIF4E binding to eIF4G. TR-FRET eIF4E-eIF4GI(517-606) binding, 2 h. inhibition, % at 21.7 µM. actives 0.37% (n = 220,000);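 active = inhibition above about 30%, limit read from the data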;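 also: 0% = full FRET control wells and 100% = background wells lacking eIF4GI fragment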
# EBV gp42 inh: EBV gp42 inhibition; Fluorescence polarization binding assay, mP read-out; inhibition, % (tested at 21.74 µM); actives 0.42% (n = 220,000); in the data active = inhibition above about 50%
# PABP1 MLLE inh: blocks PAM2 peptide binding to the PABP1 MLLE domain. P11940. inhibition, % at 20 µM. GST-MLLE / FITC-PAM2 fluorescence polarization. actives 0.36% (n = 360,000); in the data active = inhibition above about 35%, passing the limit was not always enough;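 also: plate controls were DMSO wells with GST-MLLE for no effect and wells lacking GST-MLLE protein for full effect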
# Target sequence (P11940 whole entry, looked up, the tested form may be a part): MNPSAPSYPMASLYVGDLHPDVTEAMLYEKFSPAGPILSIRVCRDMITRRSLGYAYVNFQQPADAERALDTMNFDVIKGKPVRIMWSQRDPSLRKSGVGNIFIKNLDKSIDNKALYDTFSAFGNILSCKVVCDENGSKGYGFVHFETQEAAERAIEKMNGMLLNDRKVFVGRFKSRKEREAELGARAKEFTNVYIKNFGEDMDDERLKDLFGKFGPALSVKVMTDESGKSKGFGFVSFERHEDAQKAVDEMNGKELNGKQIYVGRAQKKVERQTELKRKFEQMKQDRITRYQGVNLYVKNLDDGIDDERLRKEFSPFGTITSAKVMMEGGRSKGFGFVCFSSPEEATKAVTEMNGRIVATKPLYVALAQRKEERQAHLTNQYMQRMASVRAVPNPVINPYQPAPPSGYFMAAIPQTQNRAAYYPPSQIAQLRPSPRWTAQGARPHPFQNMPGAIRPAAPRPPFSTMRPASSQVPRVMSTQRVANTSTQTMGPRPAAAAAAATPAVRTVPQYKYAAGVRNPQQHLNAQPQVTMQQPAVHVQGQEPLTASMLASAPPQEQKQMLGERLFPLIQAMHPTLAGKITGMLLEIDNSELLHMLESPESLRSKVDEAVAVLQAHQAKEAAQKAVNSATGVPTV
# PABP polyA inh: PABP-poly(A) binding inhibition. PABP-poly(A) RNA binding, fluorescence polarization. calls only at 35 µM. actives 1% (n = 290,000). AID 2014;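 also: calls also rest on retests at 20 µM and on dose response follow-up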
# The depositor's hits bear a star; i = inactive; ? = inconclusive; / = no result given; + = active, no number. Hits are enriched below; roughly 1.7% of the tested compounds scored in any of these assays. Unless noted, no rule for the calls is given here.
SMILES,eIF4H FP inh,eIF4E 4G PPI,EBV gp42 inh,PABP1 MLLE inh,PABP polyA inh
CCOC(=O)c1cc2c(=O)n3ccccc3nc2n(Cc2ccco2)c1=NC(=O)c1ccc(OC)cc1,17,0,-21,-42,i
O=c1c2ccccc2sn1-c1nccs1,4,68*,-10,29,?
Cc1onc(-c2ccccc2)c1C(=O)N1CCN(C/C=C/c2ccccc2)CC1,28*,-4,-23,11,+
Cc1ccc(-n2c(N)c(C(=O)NCc3ccco3)sc2=S)cc1,3,0,-1,15,i
O=[n+]1c2c(n([O-])c3cc(F)c(N4CCCC4)cc31)CCCC2,?,-7,101*,81,?
O=C(c1ccc2c(c1)OCO2)C1CCCN(C(=O)NCc2ccccc2)C1 (configuration not stated),58*,-2,-12,-1,+
CS(=O)(=O)n1nc(-c2ccc(Cl)cc2)nc1SCc1ccccc1,-13,3,87*,0,i
CCOC(=O)C1=C(C)Nc2sc(C(=O)c3ccc(C)cc3)c(N)c2C1c1ccc(C(=O)OC)cc1 (configuration not stated),87,3,-26,10,+
CN(CCOc1ccccc1)CC(=O)Nc1cccc(C#N)c1,-12,/,/,10,i
O=C(Cn1nc(-c2ccccc2)oc1=O)OCC(=O)c1ccccc1,/,/,/,3,/
O=C(CN1CCN(c2ccc(O)cc2)CC1)N(C1CC1)C1CCS(=O)(=O)C1 (configuration not stated),/,/,/,-16,/
CCCCn1c(OC(=S)N(CC)CC)cc(C)nc1=S,/,/,/,-6,/
N#CC1CC(c2ccc([N+](=O)[O-])cc2)=NN1c1ccc([N+](=O)[O-])cc1 (configuration not stated),?,1,94*,-92,i
O=C1C=CC(=Nc2ccc3c(c2)Cc2cc(F)ccc2-3)O1,/,/,/,26,/
Cn1cccc1CC(=O)NNC(=S)Nc1ccc(Cl)cc1Cl,58*,3,-7,26,+
CC(C)Nc1nc(Cl)nc(Nc2ccccc2)n1,-4,/,/,-7,i
COc1ccc(C2c3sc(=O)[nH]c3SC3C4CCC(C4)C23)cc1OC (configuration not stated),6,-2,0,28,i
Cn1cnnc1SCc1ccc(C(=O)O)cc1,9,-2,-8,20,i
COc1cc(CCCN2C(=S)NC[C@@H]2c2ccccc2)cc(OC)c1OC,-3,0,-9,-75,i
C/C=C(\C)C(=O)Nc1cccc(C2=NOC3(C2)C[C@@H](C(N)=O)N(C(=O)/C(C)=C/C)C3)c1 (some centres not stated),-8,96*,-15,7,i
Cc1cccc(NS(=O)(=O)c2ccc(C)c(C(=O)NCC(c3cccs3)N(C)C)c2)c1 (configuration not stated),/,/,/,2,/
CC(C)NC(=O)c1ccc(CN2CCC(Cc3ccccc3)CC2)cc1,8,/,/,3,i
COc1cc2c(cc1NC(=O)CN1C(=O)NC3(CCc4ccccc43)C1=O)oc1ccccc12 (configuration not stated),-4,-4,62*,-8,i
COC(=O)N[C@H](CC(C)=O)c1ccccc1,-1,13,-16,/,i
COc1cc(N=c2ssnc2Cl)cc(OC)c1,-8,63*,-17,28,i
SMILES,eIF4H FP inh,eIF4E 4G PPI,EBV gp42 inh,PABP1 MLLE inh,PABP polyA inh
Cc1ccc(/C=C2\C(=O)Nc3ccccc32)o1,87*,1,-3,23,+
COc1cc(C(=O)NC(=S)Nc2ccc(NC(=O)c3ccco3)cc2)cc(OC)c1OC,6,6,6,36*,i
CC1(C)CC(=O)C2=C(C1)Nc1ccccc1NC2c1ccccc1F (configuration not stated),3,/,/,48*,i
N#Cc1c(N2CCCC(O)C2)nc(N)c2c(N)nc3c(c12)CC(=O)N3C12CC3CC(CC(C3)C1)C2 (configuration not stated),91*,0,-21,-42,+
Cc1cc(C(F)(F)F)nc(SCC(=O)NC2=NC(=O)C(C)S2)n1 (configuration not stated),-2,0,-17,44*,i
Cc1oc(C)c2c(=O)ccc3c(c12)OC(N)=C(C#N)C3c1ccc(F)cc1 (configuration not stated),70*,2,-23,-55,+
O=C1c2ccccc2C(=O)c2c1cccc2N(CCO)CCO,?,/,/,41*,?
COc1cc(C2c3sc(=O)[nH]c3SC3C(=O)N(c4ccc(Br)cc4)C(=O)C32)ccc1O (configuration not stated),1,-2,-12,47*,i
COc1ccccc1Nc1nc(N)nc(CN2CCN(Cc3ccccc3)CC2)n1,4,-5,-15,9,i
O=c1oc2c3c4c(cc2c(C(F)(F)F)c1CCN1CCOCC1)CCCN4CCC3,?,0,139*,i,?
CCOc1ccc(-c2csc(NC(=O)CSC3=NC(=O)CN3C(C)=O)n2)c2ccccc12,-3,5,130*,0,i
CCC(=O)N1CCN(c2ccc(NC(=S)NC(=O)c3cccc([N+](=O)[O-])c3)cc2)CC1,-4,0,-10,43*,i
O=C(OCc1cc(=O)n2c(n1)sc1ccccc12)c1cccc(O)c1,81,10,-14,-16,i
CC(CC(=O)Nc1ccc2c(c1)c(=O)n(C)n2Cc1ccc(F)cc1)c1ccccc1 (configuration not stated),/,/,/,11,/
COc1ccc(C)c2sc(=NC(=O)c3ccc(C(C)=O)cc3)n(C)c12,90*,7,-8,13,+
Cc1ccc(S(=O)(=O)C(C#N)c2nc3ccccc3nc2N2CC(C)OC(C)C2)cc1C (configuration not stated),85*,4,-9,11,+
COc1ccc(N(CC(=O)N2CCc3ccccc3C2)S(C)(=O)=O)cc1Cl,-6,/,/,-90,i
COc1ccc(NC(C)C(=O)Nc2ccc(C#N)cc2)cc1Cl (configuration not stated),2,31*,1,-14,i
O=C(COC(=O)c1ccco1)NCCc1ccc(Cl)cc1,/,/,/,0,/
COc1cc2c(C#N)c(N3CCOCC3)nc(N)c2c(N)n1,-2,-1,-9,19,i
CC(C)(C)c1ccc(OCC(=O)Nc2ccc3c4c(cccc24)C(=O)NC3=O)cc1,?,-8,57*,32,?
O=C(CCl)N1CCN(S(=O)(=O)Cc2ccccc2)CC1,/,/,/,12,/
Nc1cccnc1Sc1cccc(Cl)c1,14,7,4,38*,i
CCc1ccccc1NS(=O)(=O)c1ccc2c(c1)NC(=O)CC(=O)N2,+,-4,-6,-4,+
COc1ccc(C(=O)Nc2ccc(NC(=O)c3ccccc3)cc2)cc1S(=O)(=O)N1CCOCC1,0,/,/,-4,i
SMILES,eIF4H FP inh,eIF4E 4G PPI,EBV gp42 inh,PABP1 MLLE inh,PABP polyA inh
CC(=O)Nc1sc(C)c(C)c1C(=O)OC(C)C,-2,0,-17,9,i
CCCC(=O)OCC(=O)Nc1ccc2[nH]c(=O)[nH]c2c1,-4,2,6,-17,i
COc1ccc(NC(C)C(=O)Nc2ccc(C(C)(C)C)cc2)cc1Cl (configuration not stated),-11,4,-10,-16,i
COc1ccc(/C=C/C(=O)NC(=S)NNC(=O)c2cccs2)cc1,5.9*,1,-15,-29,i
O=C(Cc1cccs1)NCc1ccccc1,1,-1,-10,8,i
Cc1cccc(C)c1NC(=S)Nc1ccc(F)cc1,-3,-6,-5,44*,i
